In PubChem BioAssay (NCI) one finds growth data, which are given here for eight compounds.

Among the test systems are NCI-H23 lung; NCI-H226 lung; NCI-H322M lung; HOP-62 NSCLC; NCI-H460 lung; HOP-92 NSCLC; NCI-H522 lung; A549/ATCC NSCLC; 786-0 renal; COLO 205 colon; DU-145 prostate; K-562 leukemia; MALME-3M melanoma; MDA-MB-231 breast; RXF 393 renal; SF-268 CNS; SF-295 CNS; SF-539 CNS; UACC-257 melanoma; M14 melanoma.
Test in all cases: NCI-60 one-dose screen, 48 h (100 = growth as untreated, 0 = no growth, -100 = all killed)
Holding throughout (settings): 10 µM unless noted

The structures appear in SMILES notation. This is part of a sample that, as a whole, favours compounds with a hit. Of some 83,000 tested, about 20% had one in any assay.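 Percent growth is the endpoint: 0 to 100 indicates growth inhibition (40 means 60% inhibition), 0 means no net growth, and negative values indicate cell death.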 Unmarked numbers belong to inactive results. Activity calls are given as the source filed them. How the source made its calls: active means growth percent below 10; inactive means the rest.

For `COc1cccc(/C=C/c2nc3ccccc3c(=O)n2CC(=O)Nc2ccccc2)c1`, the growth is 59.2% in the assay with NCI-H23 lung; 13.9% in the assay on NCI-H226 lung; 72.3% in the assay with NCI-H322M lung; 4.65% (active) in the assay with HOP-62 NSCLC; 51.4% in the assay on NCI-H460 lung; 19.5% in the assay with HOP-92 NSCLC. In addition, the growth was 53.3% in the assay on NCI-H522 lung; 16.9% in the assay with A549/ATCC NSCLC; -8.65% (active) in the assay with 786-0 renal; 75.5% in the assay with COLO 205 colon; 87.8% in the assay on DU-145 prostate; 93% with K-562 leukemia. In addition, the growth was 56.1% with MALME-3M melanoma; -29% (active) with MDA-MB-231 breast; 0.184% (active) in the assay with RXF 393 renal; 69.5% with SF-268 CNS; 48.8% in the assay with SF-295 CNS; 11.8% with SF-539 CNS. In addition, the results for the growth in the assay with UACC-257 melanoma and in the assay on M14 melanoma were 67.8% and 47.8%, respectively.

As for `O=C(Nc1nc2ccc([N+](=O)[O-])cc2s1)Nc1ccc(Cl)cc1Cl`, the growth with NCI-H23 lung is 18.2%; in the assay with NCI-H226 lung, 61.1%; with NCI-H322M lung it was 72.2%; in the assay with HOP-62 NSCLC, 39.8%; with NCI-H460 lung, 27.6%; in the assay with HOP-92 NSCLC it was 29.1%. For the same compound, the growth in the assay on NCI-H522 lung is 20.3%; with A549/ATCC NSCLC, 55.8%; with 786-0 renal it was 19.6%; in the assay with COLO 205 colon, 74.7%; with DU-145 prostate, 64.1%; with K-562 leukemia it was 24.6%. In addition, the growth in the assay on MALME-3M melanoma is 52.4%; with MDA-MB-231 breast it was 1.5% (active); in the assay on RXF 393 renal it was 20%; in the assay with SF-268 CNS, 66.1%; in the assay on SF-295 CNS, 17.2%; in the assay with SF-539 CNS, 11.7%. In addition, the figures for the growth in the assay on UACC-257 melanoma and in the assay with M14 melanoma were 60.3% and 77.9%, respectively.

Regarding `Cc1ccccc1NC(=O)c1cccc(NC(=O)CCl)c1`, the growth in the assay on NCI-H23 lung was 52.8%; in the assay with NCI-H226 lung, 42.4%; in the assay with NCI-H322M lung, 101%; with HOP-62 NSCLC, 32.3%; with NCI-H460 lung, 41.6%; in the assay with HOP-92 NSCLC, 70%. Moreover, the growth is -71.7% (active) in the assay on NCI-H522 lung; 59.1% in the assay on A549/ATCC NSCLC; 16.6% in the assay with 786-0 renal; 76.5% in the assay on COLO 205 colon; 69.4% in the assay with DU-145 prostate; 28.1% with K-562 leukemia. Also, the growth was 79.6% in the assay with MALME-3M melanoma; 49.7% in the assay with MDA-MB-231 breast; 49.7% with RXF 393 renal; 60.1% with SF-268 CNS; 38.4% in the assay with SF-295 CNS; 51.3% in the assay on SF-539 CNS. Further, the growth in the assay with UACC-257 melanoma was 47.5%; in the assay on M14 melanoma it was 50.5%.

Turning to `Cc1cnc2ccc(Oc3ccccc3-c3ccccc3)nn12`, the growth in the assay on NCI-H23 lung was 96.6%; with NCI-H226 lung, 106%; with NCI-H322M lung, 103%; with HOP-62 NSCLC, 124%; in the assay on NCI-H460 lung it was 118%; in the assay with HOP-92 NSCLC, 122%. The growth was 108% in the assay with NCI-H522 lung; 117% in the assay with A549/ATCC NSCLC; 102% in the assay on 786-0 renal; 131% with COLO 205 colon; 115% with DU-145 prostate; 101% with K-562 leukemia. For the same compound, the growth is 100% with MALME-3M melanoma; 109% in the assay with MDA-MB-231 breast; 107% in the assay on RXF 393 renal; 106% with SF-268 CNS; 97.5% in the assay with SF-295 CNS; 104% with SF-539 CNS. Moreover, the growth is 116% in the assay with UACC-257 melanoma and 99.6% with M14 melanoma.

As to `COc1ccc(NC(=O)Cn2c(/C=C/c3ccc([N+](=O)[O-])cc3)nc3ccccc3c2=O)cc1`, the growth with NCI-H23 lung was 34.9%; in the assay with NCI-H226 lung it was 21.2%; in the assay with NCI-H322M lung, 70.2%; with HOP-62 NSCLC, 33.2%; with NCI-H460 lung, 42.3%; in the assay with HOP-92 NSCLC, -12% (active). Besides, the growth is 73% in the assay on NCI-H522 lung; 75.9% in the assay on A549/ATCC NSCLC; 9.31% (active) in the assay on 786-0 renal; 85.3% in the assay with COLO 205 colon; 88.8% in the assay with DU-145 prostate; 120% with K-562 leukemia. Further, the growth in the assay with MALME-3M melanoma was 72.4%; in the assay with MDA-MB-231 breast, -18.4% (active); in the assay with RXF 393 renal it was -57.8% (active); in the assay with SF-268 CNS it was 64.9%; with SF-295 CNS it was 56.3%; in the assay with SF-539 CNS, 30.3%. For the same compound, the values for the growth in the assay with UACC-257 melanoma and with M14 melanoma were 86.3% and 69.5%, respectively.

For `COc1ccc(-c2cc(C(=O)N=Nc3c(O)[nH]c4ccc(Cl)cc34)c3ccccc3n2)cc1`, the growth in the assay with NCI-H23 lung is 14.3%; in the assay on NCI-H226 lung it was 81.8%; in the assay with NCI-H322M lung, 79%; in the assay with HOP-62 NSCLC, -20.9% (active); in the assay on NCI-H460 lung, 0.622% (active); in the assay on HOP-92 NSCLC, 117%. Besides, the growth was -16.1% (active) with NCI-H522 lung; -4.4% (active) with A549/ATCC NSCLC; 72.4% in the assay on 786-0 renal; 7.83% (active) with COLO 205 colon; 19% in the assay on DU-145 prostate; 64.8% in the assay with K-562 leukemia. Also, the growth in the assay with MALME-3M melanoma was 90.1%; in the assay with MDA-MB-231 breast, -44.2% (active); in the assay with RXF 393 renal, 133%; in the assay on SF-268 CNS it was 68.8%; in the assay on SF-295 CNS, 96.7%; in the assay on SF-539 CNS, 44.8%. The growth in the assay on UACC-257 melanoma was 106%; with M14 melanoma, 76.9%.

As to `Cc1nn(-c2ccccc2)c2nc(C)n(CC(=O)N/N=C/c3ccccc3O)c(=O)c12`, the growth in the assay on NCI-H23 lung is 28.8%; with NCI-H226 lung it was 21.6%; with NCI-H322M lung, 29.4%; in the assay on HOP-62 NSCLC, 31.3%; with NCI-H460 lung, 4.76% (active); with HOP-92 NSCLC it was 62.5%. The growth was 6.39% (active) in the assay on NCI-H522 lung; 26.2% with A549/ATCC NSCLC; 18.5% with 786-0 renal; 16.8% with COLO 205 colon; 48.9% in the assay on DU-145 prostate; 18.4% with K-562 leukemia. Further, the growth in the assay on MALME-3M melanoma is 47.4%; in the assay with MDA-MB-231 breast it was 34.2%; in the assay on RXF 393 renal, 25.9%; in the assay on SF-268 CNS it was 47.6%; in the assay with SF-295 CNS, 23.6%; in the assay on SF-539 CNS, 21.8%. Moreover, the growth in the assay on UACC-257 melanoma was 2.59% (active); in the assay with M14 melanoma it was 2.09% (active).

Regarding `CCCCCCCCc1ccc(C(=O)Nc2ccc(C)cc2C(=O)O)cc1`, the growth was 85.2% in the assay on NCI-H23 lung; 84.3% in the assay on NCI-H226 lung; 91.1% in the assay on NCI-H322M lung; 96.3% in the assay on HOP-62 NSCLC; 88.4% with NCI-H460 lung; 10.4% in the assay on HOP-92 NSCLC. For the same compound, the growth in the assay with NCI-H522 lung was 73.2%; in the assay on A549/ATCC NSCLC, 66.8%; in the assay on 786-0 renal, 89.6%; in the assay with COLO 205 colon, 119%; with DU-145 prostate, 95%; in the assay with K-562 leukemia it was 59.4%. Moreover, the growth is 92.2% in the assay with MALME-3M melanoma; 96.9% in the assay with MDA-MB-231 breast; 110% in the assay with RXF 393 renal; 96% with SF-268 CNS; 51.1% with SF-295 CNS; 100% with SF-539 CNS. Moreover, the growth is 95.8% in the assay with UACC-257 melanoma and 104% in the assay with M14 melanoma.
